Sampled rows, rich in hits. Any-hit rate of the full collection: about 2%.
ABCB6 inh MLPCN = inhibitors of human ABC transporter ABCB6 | K562-ABCB6 porphyrin accumulation, flow cytometry, 1 h; stronger effect = lower value | fluorescence ratio to DMSO, % at 10 µM | hit rate 0.19% among 360,000 | AID 602162;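 active means fluorescence ratio to DMSO below 75%, the collection mean minus 3 SD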;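 further: signal is porphyrin accumulated inside mitochondria; 100% equals median channel fluorescence of DMSO control wells; lower ratio means ABCB6 inhibition with less porphyrin fluorescence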
VLA-4 inh = inhibition in a human VLA-4 binding assay; VLA-4 expressing cells, ligand binding flow cytometry; inhibition, % (about 7 µM as worked out from the volumes in the protocol); hit rate 0.2% among 330,000; AID 2557; in the data active means inhibition above about 50%
Granule exo inh = blocks lytic granule exocytosis; TALL-104 LAMP-1 surface exposure, flow cytometry; cells stimulated with thapsigargin and PMA; inhibition, % at 10 µM; AID 651702; hit rate 0.66% among 360,000;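 active means inhibition above about 55%, limit read from the data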
Rev-erbA mod = modulators of human Rev-erb alpha DNA binding; Rev-erbα–FITC-DNA binding, fluorescence polarization, 90 min; P20393; activity, % at 10 µM; hit rate 0.79% among 370,000;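 active means activity above about 14%, limit read from the data; passing the limit was not always enough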;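 further: 0% = DMSO wells with 35 nM protein and 100% = DMSO wells with 750 nM protein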
PG9 binder = PG9 antibody binding by small molecule; TR-FRET gp120-PG9 antibody binding; inhibition, % at 6.7 µM; hit rate 0.43% among 360,000; AID 624416; in the data active means inhibition above about 8.5%
* marks the source's active call; other numbers are inactive results; · = no result given.

SMILES | ABCB6 inh MLPCN | VLA-4 inh | Granule exo inh | Rev-erbA mod | PG9 binder
Fc1ccccc1-c1ccc(/C=N/Nc2nc3ccccc3[nH]2)o1 | 123 | 16 | 70* | 2 | -5
C=CCN(c1ccccc1Cl)S(=O)(=O)c1cccc(C(=O)OCC(=O)N(C)C2CCS(=O)(=O)C2)c1 (stereo not drawn) | 69* | -14 | 0 | 1 | -2
CCN(CC)c1ccc(/C=N/NC(=O)CNC(=O)c2ccc3c(c2)OCCO3)cc1 | 100 | 12 | 74* | 0 | -3
COC(=O)C1=C(C)N(C)C(=NCc2cc(OC)c(OC)c(OC)c2)NC1c1ccc(Cl)cc1 (stereo not drawn) | · | · | · | -1 | -2
Cc1cccc(OCCCN2CCC(C(O)(c3ccccc3)c3ccccc3)CC2)c1 | · | · | · | 0 | -1
c1ccc(-n2ncc3c(NCc4ccc5c(c4)OCO5)ncnc32)cc1 | 92 | -1 | 2 | 1 | 2
Cc1c(CCOC(=O)c2ccccc2)sc[n+]1CC(=O)c1ccc(Br)cc1 | 98 | 5 | 95* | · | ·
C=C(C)CSc1nc2sc(C)c(C)c2c(=O)n1C | · | · | · | 2 | ·
C#CCOCCOCCOCCNc1nc(N2CCN(C(=O)C([C@@H](C)CC)n3cc(C(N)Cc4ccc(O)cc4)nn3)CC2)nc(N2CCN(C(=O)[C@H](CCC(=O)O)n3cc(C(N)Cc4ccc(O)cc4)nn3)CC2)n1 (stereo partly drawn) | 96 | · | 64* | · | ·
Cc1cc(C)cc(NC(=O)COC(=O)CCCC2=NS(=O)(=O)c3ccccc3N2)c1 | 105 | 11 | -2 | -2 | 2
CC(COc1ccccc1)NC(C)[C@H](O)c1ccc(O)cc1 (stereo partly drawn) | · | · | · | 4 | ·
Cc1ccc(NC(=O)C(=O)NCCc2c[nH]c3ccccc23)c(C)c1 | 105 | 0 | -10 | 5 | -1
O=C(CN(CCc1ccccc1)S(=O)(=O)c1ccccc1)N1CCOCC1 | · | · | · | -9 | ·
O=C(CCc1ccccc1-c1ccccc1CCNC(=O)c1ccc(F)c(F)c1)NCc1ccccc1 | · | · | · | 8 | ·
CCCN1C(=O)S/C(=C\c2ccc(N3CCOCC3)o2)C1=O | 100 | -15 | 81* | -1 | -9
CS(=O)(=O)c1ccc(S(=O)CC(=O)OCc2ccccc2)c([N+](=O)[O-])c1 (stereo not drawn) | 108 | · | 97* | 8 | -3
Cc1ccc(Cn2cc(COC(=O)NCC(C)C)nn2)cc1 | · | · | · | 0 | ·
CCCCS(=O)(=O)N1CCCc2nc(CC)c(CC)cc21 | · | · | · | -5 | 1
O=C(NC(=S)Nc1ccccc1N1CCOCC1)c1sc2ccccc2c1Cl | 106 | 5 | -1 | 2 | -1
COc1cccc2[nH]c3c(N4CCCCC4)ncnc3c12 | 89 | 4 | 69* | -2 | -3
COc1ncc(-c2cc(C(C)=O)c3n(c2=O)CCC3)c(OC)n1 | · | · | · | 2 | ·
CCN(CC)CCN1C(=O)/C(=C\c2ccc(Cl)c([N+](=O)[O-])c2)SC1=Nc1ccc(OC)cc1 | 98 | 29 | 93* | 2 | -2
O=C(Nc1ccccc1-c1nc2ccccc2s1)c1cccnc1Cl | 106 | -13 | 1 | 24 | 11*
COC(=O)c1ccc(Nc2cc(C)nc(-c3ccccc3O)n2)cc1 | 102 | -3 | 4 | 25 | 45*
CC(=O)c1cccc(-c2ccnc3c2CC(C(=O)Nc2ccccc2)O3)c1 (stereo not drawn) | 95 | · | -2 | 6 | 0
SMILES | ABCB6 inh MLPCN | VLA-4 inh | Granule exo inh | Rev-erbA mod | PG9 binder
Cc1c(N2C(=O)/C(=C/c3ccccc3)SC2=S)c(=O)n(-c2ccccc2)n1C | 93 | -4 | 1 | -3 | -1
Cn1cc(CC(=O)Nc2ccc(Oc3cccnc3)cc2)c2ccccc21 | · | · | · | 1 | 0
CC(C)(C)N(Cc1ccccc1)C(=O)COC(=O)c1ccc(S(=O)(=O)N2CCOCC2)cc1 | 96 | -2 | 63* | 3 | 1
COC(=O)c1nn(-c2cccc(C(F)(F)F)c2)c(=O)cc1Sc1ccccn1 | 94 | 0 | 2 | -1 | 8.7*
CCOc1ccc(CCNC(=O)COC(=O)c2ccc(S(=O)(=O)N3CCCC3)cc2)cc1OCC | 96 | -11 | 0 | -7 | 0
C[C@@H]1COc2cc(Br)ccc2S(=O)(=O)N1Cc1cn(Cc2ccc(F)cc2)nn1 | · | · | · | 1 | ·

Assay outcomes from PubChem.
